Screens from PubChem BioAssay.
SRC3 TRFRET art: TR-FRET detection interference compounds, artefact control for PPARgamma SRC-3 recruitment agonists, biochemical, TR-FRET ratio | TR-FRET artefact counter-screen, PPARgamma/SRC-3 format; active compounds read high | TR-FRET ratio at 8 µM | AID 1048, 2008 | hit rate 0.39% among 99,000
PPARg SRC-3 ag: PPARgamma agonists recruiting SRC-3 coactivator, primary screen, biochemical | hit rate 0.26% among 200,000 | activation, % at 8 µM | biochemical PPARgamma/SRC-3 coactivator recruitment assay | AID 731, 2007; in the data active = activation above about 23%
Target sequence (P37231 whole entry, looked up): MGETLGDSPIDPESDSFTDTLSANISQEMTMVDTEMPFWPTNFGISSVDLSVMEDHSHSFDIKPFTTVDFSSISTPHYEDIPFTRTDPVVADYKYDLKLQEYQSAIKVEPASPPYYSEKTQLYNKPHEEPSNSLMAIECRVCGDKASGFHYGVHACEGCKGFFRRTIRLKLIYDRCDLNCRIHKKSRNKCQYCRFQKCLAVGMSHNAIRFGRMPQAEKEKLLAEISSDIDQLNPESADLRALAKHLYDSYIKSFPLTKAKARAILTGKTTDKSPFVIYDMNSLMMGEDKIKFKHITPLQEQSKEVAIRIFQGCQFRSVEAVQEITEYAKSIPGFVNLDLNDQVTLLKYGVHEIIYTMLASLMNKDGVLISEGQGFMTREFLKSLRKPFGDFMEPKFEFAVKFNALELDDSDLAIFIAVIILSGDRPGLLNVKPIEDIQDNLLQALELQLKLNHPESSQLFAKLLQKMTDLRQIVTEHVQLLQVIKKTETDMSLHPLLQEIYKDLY
PPARg SRC-1 ag: PPARgamma agonists recruiting SRC-1 coactivator, primary screen, biochemical. PPARgamma-SRC-1 coactivator recruitment biochemical assay. activation, % at 8 µM. hit rate 0.41% among 200,000; in the data active = activation above about 19%
PPARg SRC-2 ag: agonists of PPARg-SRC-2 recruitment, primary screen, biochemical, HTS; Peroxisome proliferator-activated receptor gamma (Homo sapiens), P37231; PPARgamma LBD-SRC-2 recruitment; activation, % at 8 µM; hit rate 0.34% among 200,000; AID 1032, 2008; in the data active = activation above about 22%
SRC1 TRFRET art: TR-FRET detection interference compounds, primary screen, artefact control for PPARgamma SRC-1 recruitment agonists, biochemical, TR-FRET emission ratio. hit rate 0.34% among 99,000. TR-FRET ratio at 8 µM. TR-FRET detection artefact counter-screen; active compounds read high; in the data active = TR-FRET ratio above about 2300
SRC2 TRFRET art: TR-FRET signal artefacts, primary screen, artefact control for PPARgamma SRC-2 agonist project, biochemical. TR-FRET artefact counter-screen; active compounds read high. hit rate 0.4% among 200,000. TR-FRET ratio at 8 µM
Large screens that a line does not name were inactive. An excerpt weighted towards active compounds, which were near 0.9% of everything screened. Cut-off read from the data, not from the text of the source, unless noted: active = TR-FRET ratio above about 2000; inactive = the rest.

CCN1CCCC1CNC(=O)c1cc2c(-c3ccc(Cl)cc3)nn(C)c2s1 (stereo not drawn)	PPARg SRC-1 ag 21.6 (no result: SRC3 TRFRET art, SRC1 TRFRET art)
CN1/C(=C\C(=O)COC(=O)CNC(=O)c2ccccc2F)C(C)(C)c2ccccc21	none
CCC1(c2ccc(F)cc2)NC(=O)N(CC(=O)Nc2ccc(-c3nc4ccc(C)cc4s3)cc2)C1=O (stereo not drawn)	SRC3 TRFRET art 2350
CCN(CC)S(=O)(=O)c1ccc(NC(=O)c2cc(-c3cccs3)nc3ccccc23)cc1	none
Cc1[nH]c2ccccc2c1C(=O)C(=O)NCCOc1ccccc1	PPARg SRC-2 ag 23.9
COc1ccc(N2C(=O)C3CCCCC3C2=O)cc1NC(=O)c1ccccc1 (stereo not drawn)	none
COc1ccc(NCCNc2ccc(OC)cc2)cc1	PPARg SRC-1 ag 20 (no result: SRC3 TRFRET art, SRC1 TRFRET art)
COc1cccc(-c2ccc(C#N)c(SCC(=O)NCc3ccco3)n2)c1	SRC2 TRFRET art 1980
O=C1C2CCCN2c2ccc(S(=O)(=O)N3CCOCC3)cc2N1Cc1cccc(C(F)(F)F)c1 (stereo not drawn)	none (no result: SRC3 TRFRET art, SRC1 TRFRET art)
CCc1ccc(NC(=O)c2c(C(=O)Nc3ccccc3)sc3nc(C)cc(=O)n23)cc1	none
COc1cccc(OC)c1-c1nn2c(-c3cc(-c4ccccc4)n[nH]3)nnc2s1	PPARg SRC-1 ag 19.6 (no result: SRC3 TRFRET art, SRC1 TRFRET art)
O=C(CSc1nnc(Cc2csc(Nc3cccc(Cl)c3)n2)o1)N1CCc2ccccc21	SRC2 TRFRET art 2013 (no result: SRC3 TRFRET art, SRC1 TRFRET art)
Cc1ccc(/C=N/N2CCN(c3ccc(Cl)cc3)CC2)o1	none (no result: SRC3 TRFRET art, SRC1 TRFRET art)
COC(=O)Cn1c(=NC(=O)c2sc3ccccc3c2Cl)sc2cc(S(N)(=O)=O)ccc21	SRC3 TRFRET art 2165, SRC2 TRFRET art 1991
CCc1cc2c(=O)c(-c3nc(C)cs3)coc2cc1OC(C)C(=O)NCCO (stereo not drawn)	PPARg SRC-1 ag 138.3, PPARg SRC-2 ag 24.8, SRC1 TRFRET art 5866, SRC2 TRFRET art 2120
COc1ccc(S(=O)(=O)N2CCCCC2)cc1NC(=O)c1cc(C)on1	none
FC(F)(F)c1cnc(-c2cnc(-c3cccnc3)nc2)c(Cl)c1	none
O=C(CSc1nnc(-c2ccco2)n1-c1ccccc1)N1CCc2ccccc21	none (no result: SRC3 TRFRET art, SRC1 TRFRET art)
Cc1ccc(S(=O)(=O)c2cn(Cc3ccc(F)cc3)c3cc4c(cc3c2=O)OCO4)cc1	SRC3 TRFRET art 2414
Cc1cc2cc(CNC(=S)Nc3ccc(OC(F)F)cc3)ccc2n1C	SRC3 TRFRET art 2435, SRC2 TRFRET art 2063
O=C(Nc1cccc(F)c1)c1ccc2c(c1)OCO2	none (no result: SRC3 TRFRET art, SRC1 TRFRET art)
CCOC(=O)Cc1csc(NC(=O)c2csc(C)c2)n1	none (no result: SRC3 TRFRET art, SRC1 TRFRET art)
Cc1ccc2cc(C#N)c(N3CCCN(C(=O)C4CCCO4)CC3)nc2c1 (stereo not drawn)	none (no result: SRC3 TRFRET art, SRC1 TRFRET art)
COc1ccc(CCNC(=S)NC2CCN(Cc3ccccc3)CC2)cc1	none
O=C(COC(=O)C1CCN(S(=O)(=O)c2cccs2)CC1)c1ccc2c(c1)OCCO2	SRC2 TRFRET art 2115 (no result: SRC3 TRFRET art, SRC1 TRFRET art)
CN(C)c1ncc(C2=C(Cl)C(=O)C(N3CCCC3)=C(Cl)C2=O)s1	PPARg SRC-1 ag 25.6 (no result: SRC3 TRFRET art, SRC1 TRFRET art)
O=C(NCc1cccs1)C(=O)c1cn(CC(=O)N2CCCC2)c2ccccc12	none
CCc1cc2c(=O)c(-c3nc(C)cs3)c(CCCC(=O)O)oc2cc1O	none
CC(C)N(C)C(=O)C(=O)c1cccn1-c1cccc(Cl)c1C#N	SRC1 TRFRET art 2315
CCN(CC)c1ccc(NC(=O)c2ccccc2Br)cc1S(=O)(=O)Nc1ccccc1OC	none
COc1ccc(C(C)C)cc1S(=O)(=O)N1CCN(c2ccccc2)CC1	none
CN(Cc1ccc(OC(F)F)cc1)Cc1nc2c(Br)cc(Br)cc2c(=O)[nH]1	SRC3 TRFRET art 2068
Cn1c(=O)c(Oc2cc(Cl)cc(Cl)c2)nc2ccccc21	PPARg SRC-1 ag 29.3 (no result: SRC3 TRFRET art, SRC1 TRFRET art)
Cc1c(NC(=O)CSCc2ccc(Br)cc2)c(=O)n(-c2ccccc2)n1C	none
O=C(NNC1=NC2(CCCC2)Cc2ccccc21)c1cccnc1	none
C#CCn1c(=NC(=O)CN2C(=O)CCC2=O)sc2cc(S(N)(=O)=O)ccc21	none
C=C(C)c1cccc(C(C)(C)NC(=O)N2CCN(c3ccc(OC)cc3)CC2)c1	none
O=C(c1ccc(Br)cc1)c1sc(N2CCOCC2)nc1-c1ccccc1	SRC3 TRFRET art 2783
CC(=O)CCc1ccc(OC(=O)c2cccnc2)cc1	PPARg SRC-2 ag 25.9, SRC2 TRFRET art 1983 (no result: SRC3 TRFRET art, SRC1 TRFRET art)
O=c1c2c(nc3cc(-c4ccc(Cl)cc4)[nH]n13)CCS2	none
O=C(Nc1cccc(NS(=O)(=O)c2ccc(S(=O)(=O)NC3CC3)cc2)c1)c1ccccn1	PPARg SRC-1 ag 23 (no result: SRC3 TRFRET art, SRC1 TRFRET art)
COc1ccc(-c2nc3c(c(=O)n(C)c(=O)n3C)n2CC2CC(c3ccccc3)=NO2)cc1OC (stereo not drawn)	none (no result: SRC3 TRFRET art, SRC1 TRFRET art)
O=C(CSc1ncnc2c1oc1ccccc12)Nc1ccccc1C(F)(F)F	none
Cn1cc(Cl)c(-c2n[nH]c(=S)n2-c2ccc(F)cc2)n1	SRC1 TRFRET art 2344
COc1ccc(Oc2nc3ccccc3n(C)c2=O)cc1	none (no result: SRC3 TRFRET art, SRC1 TRFRET art)
CC1=C(C(=O)Nc2ccc(F)c(F)c2)C(c2cccs2)NC(=S)N1 (stereo not drawn)	SRC1 TRFRET art 2450, SRC2 TRFRET art 1973
COc1ccc(C2C(C(=O)c3cccs3)=C(O)C(=O)N2c2nnc(C)s2)cc1OC (stereo not drawn)	none (no result: SRC3 TRFRET art, SRC1 TRFRET art)
O=C1c2ccccc2CC1Sc1nnc(-c2ccncc2)o1 (stereo not drawn)	none (no result: SRC3 TRFRET art, SRC1 TRFRET art)
C#CCn1c(=NC(=O)c2cc(Cl)sc2Cl)sc2cc(S(N)(=O)=O)ccc21	SRC3 TRFRET art 2182, SRC2 TRFRET art 2016
CCOC(=O)Cn1c(=NC(=O)c2cc(-c3cccs3)nc3ccccc23)sc2cc(S(N)(=O)=O)ccc21	SRC3 TRFRET art 2342
Cc1c(-c2ccccc2)sc2nc[nH]c(=S)c12	SRC3 TRFRET art 2134
CC(C(=O)Nc1ccc2c(c1)OCCO2)c1ccc([N+](=O)[O-])cc1 (stereo not drawn)	SRC3 TRFRET art 2361
CCOC(=O)c1ccc(NC2=CC(=O)CC(c3ccco3)C2)cc1 (stereo not drawn)	SRC2 TRFRET art 2006
Cc1cc(=O)[nH]c2c1c(C)nn2C1CCCC1	PPARg SRC-2 ag 73.5, SRC2 TRFRET art 4512 (no result: SRC3 TRFRET art, SRC1 TRFRET art)
O=C1CCCN2N=C(SCC(=O)N3N=C(c4ccc(Br)cc4)CC3c3ccc(F)cc3)SC2=N1 (stereo not drawn)	SRC3 TRFRET art 2326, SRC2 TRFRET art 2012
COc1ccc(C2=NN(C(=O)CSc3nc4ccccc4s3)C(c3ccc(F)cc3)C2)cc1 (stereo not drawn)	none
CN1CCS/C1=C\C=C1/SC(=S)N(CC(=O)O)C1=O	PPARg SRC-1 ag 24
S=c1[nH]nc(-c2ccc(Cl)cc2)n1-c1ccc2c(c1)OCCO2	none
CCCc1nc2ccc(NC(=O)NCCC(=O)OCC)cc2c(=O)n1Cc1cccc(Cl)c1	none (no result: SRC3 TRFRET art, SRC1 TRFRET art)
COc1ccc(C2(O)CCN(CC(=O)Nc3nccs3)CC2)c(OC)c1	SRC2 TRFRET art 1972 (no result: SRC3 TRFRET art, SRC1 TRFRET art)
COCCn1c(=NC(=O)c2cc(Cl)sc2Cl)sc2cc(S(N)(=O)=O)ccc21	none
